Only some compounds are listed: those with a hit (about 8% of all), similar ones and a draw of the others.
SW480 rerep: inducers of DNA re-replication in SW480 colon cancer cells; AID 624297; Potency, µM (highest dose often 46.1 µM), without a hit: at the highest dose re-replication activation, usual class: activators; 1.8% of 340,000 active; SW480 DNA re-replication, Hoechst DNA content imaging, 48 h; note: % of control where 0% means no effect; nearly all actives have a fitted effect of over 55% in size
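Treated cells incubate 48 hr (37 C, 5% CO2), are stained 40 min with Hoechst, and nuclear fluorescence is enumerated; a rise in nuclei with high DNA signal marks re-replication.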
MCF10A rereplic: inducers of DNA re-replication in MCF 10A breast cells. AID 624296. Potency, µM (highest dose often 46.1 µM), for the others: at the top dose activity, positive = re-replication, usual class: activators. MCF 10A DNA re-replication, Hoechst nuclear intensity, 48 h. 2.9% of 350,000 active; note: % of control where 0% means no effect; nearly all actives have a fitted effect of over 50% in size
KB-V1 MDR tox: kills drug-selected multidrug resistant KB-V1 cells; KB-V1 MDR cells viability, CellTiter-Glo, 72 h; Potency, µM (doses to about 46.1 µM), hits mostly cytotoxic; 3.4% of 400,000 active; AID 1347076; note: % is set by controls: 0 for no effect and ±100 for the full control effect; nearly all actives have a fitted effect of over 60% in size
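Luminescent ATP read-out (CellTiter-Glo, 10 min) measures survival of drug-selected KB-V1 MDR cells after 72 h, 37 degrees C compound exposure. Medium: phenol-red-free DMEM, 10% FBS. Values from fitted concentration-response curves.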
KB-3-1 tox: KB-3-1 parental cell cytotoxicity. KB-3-1 viability, CellTiter-Glo ATP luminescence, 72 h. Potency, µM (highest dose often 46.1 µM), usual class: cytotoxic. 1.4% of 400,000 active. AID 1347075; note: % is set by controls: 0 for no effect and ±100 for the full control effect; nearly all actives have a fitted effect of over 60% in size
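Cytotoxicity in the drug-sensitive parental line KB-3-1 was scored as loss of CellTiter-Glo luminescence following 72 h incubation with compound. Values come from curve fitting of normalized concentration-response data.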
HT1080-NT tox: kills 2HG-producing HT-1080-NT fibrosarcoma cells. HT-1080-NT fibrosarcoma viability, CellTiter-Glo ATP luminescence, 48 h. Potency, µM (titrated, usually from 46.1 µM), without a hit: top-dose activity, negative = less viability, most hits filed as cytotoxic. 1.6% of 360,000 active;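 note: NT is the 2HG producing partner of a matched IDH1 knockdown line; 0% = DMSO-treated cells and -100% = media-only wells without cells; nearly all actives have a fitted effect of over 55% in size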
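Luminescent CellTiter-Glo readout after 48 hours of compound exposure at 37 degrees C defined viability of HT-1080-NT cells. Activity was normalized to DMSO wells and cell-free media wells; concentration-response curves were fitted and assigned curve classes.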
HT1080 IDH1KD tx: HT-1080 IDH1 knockdown cell toxicity (counter line); HT-1080 IDH1 knockdown viability, ATP luminescence, 48 h; Potency, µM (highest dose often 46.1 µM), without a hit: at the top dose activity, negative = toxicity, actives largely listed as cytotoxic; 2% of 360,000 active; AID 686971;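 note: 0% = DMSO wells and -100% = cell-free medium wells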
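HT-1080-IDH1KD cells (IDH1 knocked down), 750/well in RPMI with 5% FBS, treated with compound 48 h at 37 degrees C. Viability by CellTiter-Glo luminescence, normalised to DMSO and no-cell wells; concentration-response curves classed.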
Active calls of the source: *; i = inactive; ? = inconclusive; . = not tested or not shown. Calls come from the whole dose curve; as a rule, active = well fitted curve in the direction sought with a large enough effect; inconclusive = small, poorly fitted or top-dose-only effect, or another doubt; inactive = no such curve, though single readings can be large; an effect the other way counts as inactive or inconclusive. Potency is the fitted concentration of half-maximal effect.

SMILES	SW480 rerep	MCF10A rereplic	KB-V1 MDR tox	KB-3-1 tox	HT1080-NT tox	HT1080 IDH1KD tx
CCN1/C(=C/c2ccc3cc(C)ccc3[n+]2CC)Sc2cc(C)ccc21	-99.6%	?	i	?	16.4µM*	23.1µM*
CCC1NC(=O)C(NC(=O)c2ncccc2O)C(C)OC(=O)C(c2ccccc2)NC(=O)C2CC(=O)CCN2C(=O)C(Cc2ccccc2)N(C)C(=O)C2CCCN2C1=O (stereo not given)	10.8%	-0.3%	.	.	.	.
CN1CCc2c(OCc3ccc(F)cc3)cccc2C1=O	-5.3%	-7.9%	?	i	-4.7%	-12.9%
Cc1cc(S(=O)(=O)NCc2cccs2)ccc1-n1cnnn1	-0.7%	-0.1%	i	i	-0.3%	7.6%
COc1ccc2nc(NC(=O)c3ccc([N+](=O)[O-])o3)sc2c1	7.31µM*	4.61µM*	?	18.4µM*	?	18.4µM*
Fc1cccc(Cl)c1C1SCc2nc3ccccc3n21 (stereo not given)	.	.	23.1µM*	23.1µM*	?	?
Cc1ccc(C)c(NC(=O)C2CCN(c3nn4c(=O)cc(C)nc4s3)CC2)c1	.	.	i	i	.	.
CCCCN(CCCC)Cc1ccc(C(=O)NNC(=O)Nc2ccccc2)o1	26.1%	5.7%	i	i	-2.3%	-1.3%
CCC(c1nnnn1Cc1ccccc1)N1CCN(c2ccccc2)CC1 (stereo not given)	-15.5%	-0.9%	23.1µM*	i	-0.9%	7.9%
O=C(NCCN1C(=O)S/C(=C\c2ccc(Cl)c(Cl)c2)C1=O)c1ccc2c(c1)C(=O)N(Cc1ccncc1)C2=O	-2.1%	16.4µM*	i	i	?	-16.9%
O=S(=O)(Nc1ccc(Cc2ccncc2)cc1)c1ccc(Br)s1	4.5%	?	14.6µM*	?	?	-4.1%
CC(C)Oc1ccccc1C1CC(=O)Nc2cc3c(cc21)OCCO3 (stereo not given)	1.64µM*	?	?	?	1µM*	0.708µM*
CCN1CCCC1CNC(=O)c1ccc(Sc2ccccc2Cl)c([N+](=O)[O-])c1 (stereo not given)	-4.7%	?	i	i	25.9µM*	?
C/C(=N\NC(=O)CC#N)c1cc2ccc(O)cc2oc1=O	20.6µM*	9.2µM*	i	i	9.0%	4.0%
COc1ccc(C)c2sc(N(CCN(C)C)C(=O)/C=C/c3cccs3)nc12	5.7%	3.7%	?	?	20.6µM*	?
COc1cc(NC(=O)CCCl)cc(-n2cnnn2)c1	-15.0%	-4.7%	i	i	1.1%	-5.3%
COc1ccc(-c2c(C)nn3c(N4CCCCCC4)cc(C)nc23)cc1OC	2.3%	?	?	18.4µM*	?	?
CCc1ccc2oc(-c3ccc(C)c(NC(=O)COc4ccccc4Cl)c3)nc2c1	.	.	i	i	.	.
CN(CC1CCCO1)S(=O)(=O)c1ccc(C(=O)Nc2ccc3c(c2)OCO3)cc1 (stereo not given)	1.3%	0.1%	i	i	4.1%	5.9%
Cc1ccc(C)c(N/C(N)=N/c2nc(C)cc(C)n2)c1	4.3%	10.0%	16.4µM*	i	5.2%	-11.3%
CCCN(Cc1cccs1)C(=O)Nc1cc(Cl)c(OC)cc1OC	.	.	i	i	.	.
CC1(C)Cc2c(c(N3CCOCC3)nc3snc(NC(=O)c4ccccc4)c23)CO1	-0.2%	0.5%	i	i	-0.8%	7.5%
CC(=O)NCC(=O)OCC(=O)c1ccc(C)c(C)c1	8.6%	-5.1%	i	i	25.4%	0.0%
CS(=O)(=O)c1ccc(Nc2nc(C(N)Cc3ccc(F)cc3)cs2)cc1 (stereo not given)	.	.	i	i	-29.9%	-28.5%
CN(C)c1ccc(-c2noc(C3CCN(S(=O)(=O)c4cccc(Cl)c4)CC3)n2)cc1	-2.5%	?	6.51µM*	16.4µM*	5.8%	-2.4%
SMILES	SW480 rerep	MCF10A rereplic	KB-V1 MDR tox	KB-3-1 tox	HT1080-NT tox	HT1080 IDH1KD tx
Cc1ccc(Nc2cc(C)nc(NCc3ccccc3)n2)cc1	?	18.4µM*	11.6µM*	?	20.6µM*	18.4µM*
CCN(CC)CCNc1cccc2sc3ccccc3c(=O)c12	.	.	?	i	-2.8%	-13.8%
Cc1cc(=O)[nH]c(SCC(=O)Nc2nc3ccccc3s2)n1	?	0.581µM*	?	i	-7.0%	0.1%
O=C1COc2ccc(C(=O)COC(=O)CNC(=O)c3ccco3)cc2N1	1.6%	0.8%	i	i	-1.9%	3.7%
COc1cccc(CN(C)C[C@@H]2OCc3cnnn3CCCC(=O)N([C@@H](C)CO)C[C@H]2C)c1	.	.	i	i	2.1%	-0.8%
CCc1c(C(=O)Nc2ncn(Cc3cccc(C)c3)n2)csc1C	-0.8%	2.6%	i	i	8.0%	-14.0%
CCOC(=O)C1=C(COC(=O)/C=C/c2ccc(OCC)c(OC)c2)NC(=O)NC1C (stereo not given)	-0.5%	8.4%	i	i	-11.2%	-14.8%
CCn1c(C)c(C)c2cc(C(=O)NCc3cccc(C)c3)ccc21	.	.	i	i	.	.
Cc1cc(-n2c(SCC(=O)Nc3ccc(F)c(F)c3)nc3n[nH]c(C)c3c2=N)ccc1Cl	?	2.31µM*	i	i	?	0.0%
COc1ccc(/C=C2\N=C(SC)N(C)C2=O)cc1	-2.1%	?	?	i	6.9%	8.8%
COCc1cc(C)nc(OCC(=O)N/N=C/c2ccc(O)cc2O)c1C#N	?	19.5%	i	i	-28.1%	?
O=C(O)c1ccc(N2C(=O)c3[nH]nc(-c4ccccc4)c3C2c2cccc(F)c2)cc1 (stereo not given)	.	.	i	i	.	.
O=[N+]([O-])c1ccc(-c2nc(C(Cl)Cl)c3ccccc3n2)cc1	?	?	i	13µM*	-3.6%	11.4%
CC(C)C(=O)Nc1cccc(-c2cnc3ccccc3n2)c1	4.4%	-5.0%	13µM*	i	12.8%	-4.6%
CCOc1cc(/C=C2\C(=O)ON=C2c2ccccc2)ccc1OC	?	?	?	i	-0.3%	-3.4%
CC(=O)OCC#CCSc1nnc(-c2cccc(Br)c2)o1	.	.	i	i	.	.
CCc1nnc(NC(=O)CSc2nc(-c3ccccc3)c(-c3ccccc3)o2)s1	-10.8%	?	?	5.17µM*	12.7%	14.3%
COc1ccc(CC(N)c2csc(Nc3cc(Oc4ccccc4)ncn3)n2)cc1 (stereo not given)	.	.	i	i	-22.6%	?
CCOC(=O)c1cc2c(=O)n3ccccc3nc2n(C(C)C)c1=NC(=O)c1c(-c2c(F)cccc2Cl)noc1C	18.4µM*	?	?	?	-11.3%	7.4%
CC(C)n1c(C(=O)OCC(=O)NCc2ccc3c(c2)OCO3)cc2occc21	16.3%	1.8%	i	i	12.5%	7.1%
